# Several values for one entry are separate records, joined by “and”; a condition that tells them apart may be missing. Equal values may be shown once. Read-outs that look alike come from different tables or passages of the source.
# Tests used:
# HPK1 = details: concentration: 1 μM, replicates: in singlicate, n = 1
# HUNK = details: concentration: 1 μM, replicates: in singlicate, n = 1
# ICK = details: concentration: 1 μM, replicates: in singlicate, n = 1
# IGF1R = details: concentration: 1 μM, replicates: in singlicate, n = 1
# IKK-alpha = system: T1, IKK-alpha; details: concentration: 1 μM, replicates: in singlicate, n = 1
# T1 construct: gene CHUK
# IKK-beta = system: T2, IKK-beta; details: concentration: 1 μM, replicates: in singlicate, n = 1
# T2 construct: gene IKBKB
# IKK-epsilon = system: T3, IKK-epsilon; details: concentration: 1 μM, replicates: in singlicate, n = 1
# T3 construct: gene IKBKE
# INSRR = details: concentration: 1 μM, replicates: in singlicate; n = 1
# INSR = details: concentration: 1 μM, replicates: in singlicate, n = 1
# IRAK1 = details: concentration: 1 μM, replicates: in singlicate, n = 1
# IRAK3 = details: concentration: 1 μM, replicates: in singlicate; n = 1
# IRAK4 = details: concentration: 1 μM, replicates: in singlicate, n = 1
# ITK = details: concentration: 1 μM, replicates: in singlicate, n = 1
# [1] = system: JAK1(JH1domain-catalytic); details: concentration: 1 μM, replicates: in singlicate, n = 1
# [2] = system: JAK1(JH2domain-pseudokinase); details: concentration: 1 μM, replicates: in singlicate, n = 1
# [3] = system: JAK2(JH1domain-catalytic); details: concentration: 1 μM, replicates: in singlicate, n = 1
# [4] = system: JAK3(JH1domain-catalytic); details: concentration: 1 μM, replicates: in singlicate, n = 1
# JNK1 = system: T4, JNK1; details: concentration: 1 μM, replicates: in singlicate, n = 1
# T4 construct: gene MAPK8
# JNK2 = system: T5, JNK2; details: concentration: 1 μM, replicates: in singlicate, n = 1
# T5 construct: gene MAPK9
# JNK3 = system: T6, JNK3; details: concentration: 1 μM, replicates: in singlicate, n = 1
# T6 construct: gene MAPK10
# 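Further: KINOMEscan kinase panel screen.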
smiles,measurement,setting,value
Cl.Nc1ncnc2occ(-c3ccc(NC(=O)Nc4cc(C(F)(F)F)ccc4F)cc3)c12 [SB-707548],%Inh,HPK1,85%
same,%Inh,HUNK,15%
same,%Inh,ICK,5%
same,%Inh,IGF1R,5%
same,%Inh,IKK-alpha,86%
same,%Inh,IKK-beta,35%
same,%Inh,IKK-epsilon,63%
same,%Inh,INSRR,0%
same,%Inh,INSR,23%
same,%Inh,IRAK1,35%
same,%Inh,IRAK3,0%
same,%Inh,IRAK4,3%
same,%Inh,ITK,9%
same,%Inh,[1],50%
same,%Inh,[2],7%
same,%Inh,[3],59%
same,%Inh,[4],23%
same,%Inh,JNK1,9%
same,%Inh,JNK2,94.9%
same,%Inh,JNK3,12%
O=C(Nc1n[nH]c2cc(-c3cccc(F)c3)ccc12)C1CC1 [SB-735464],%Inh,HPK1,0%
same,%Inh,HUNK,0%
same,%Inh,ICK,34%
same,%Inh,IGF1R,0%
same,%Inh,IKK-alpha,25%
same,%Inh,IKK-beta,37%
same,%Inh,IKK-epsilon,14%
same,%Inh,INSRR,2%
same,%Inh,INSR,9%
same,%Inh,IRAK1,10%
same,%Inh,IRAK3,0%
same,%Inh,IRAK4,17%
same,%Inh,ITK,0%
same,%Inh,[1],12%
same,%Inh,[2],23%
same,%Inh,[3],7%
same,%Inh,[4],0%
same,%Inh,JNK1,23%
same,%Inh,JNK2,12%
same,%Inh,JNK3,17%
O=C(NCCCN1CCOCC1)c1cccc(Nc2nccc(Nc3ccc(Oc4ccccc4)cc3)n2)c1 [GW663929],%Inh,HPK1,8%
same,%Inh,HUNK,0%
same,%Inh,ICK,0%
same,%Inh,IGF1R,0%
same,%Inh,IKK-alpha,0%
same,%Inh,IKK-beta,0%
same,%Inh,IKK-epsilon,0%
same,%Inh,INSRR,0%
same,%Inh,INSR,15%
same,%Inh,IRAK1,28%
same,%Inh,IRAK3,63%
same,%Inh,IRAK4,0%
same,%Inh,ITK,0%
same,%Inh,[1],46%
same,%Inh,[2],21%
same,%Inh,[3],82%
same,%Inh,[4],0%
same,%Inh,JNK1,33%
same,%Inh,JNK2,25%
same,%Inh,JNK3,16%
CN(C1=C(c2ccccc2)C(=O)NC1=O)c1ccccc1 [SB-334860],%Inh,HPK1,0%
same,%Inh,HUNK,0%
same,%Inh,ICK,13%
same,%Inh,IGF1R,12%
same,%Inh,IKK-alpha,0%
same,%Inh,IKK-beta,0%
same,%Inh,IKK-epsilon,27%
same,%Inh,INSRR,0%
same,%Inh,INSR,5%
same,%Inh,IRAK1,0%
same,%Inh,IRAK3,0%
same,%Inh,IRAK4,0%
same,%Inh,ITK,0%
same,%Inh,[1],0%
same,%Inh,[2],6%
same,%Inh,[3],0%
same,%Inh,[4],14%
same,%Inh,JNK1,0%
same,%Inh,JNK2,21%
same,%Inh,JNK3,15%
Cl.Cl.Cl.Fc1ccc(-c2ncn(C3CCNCC3)c2-c2ccnc(Nc3ccccc3)n2)cc1 [SB-238039],%Inh,HPK1; 1 µM,96.2% and 92.5%
same,%Inh,HUNK; 1 µM,61% and 0%
same,%Inh,ICK; 1 µM,0% and 34%
same,%Inh,IGF1R; 1 µM,37% and 0%
same,%Inh,IKK-alpha; 1 µM,34% and 0%
same,%Inh,IKK-beta; 1 µM,10% and 0%
same,%Inh,IKK-epsilon; 1 µM,0% and 3%
same,%Inh,INSRR,0%
same,%Inh,INSR,15%
same,%Inh,IRAK1; 1 µM,66% and 0%
same,%Inh,IRAK3,0%
same,%Inh,IRAK4,0%
same,%Inh,ITK; 1 µM,5% and 14%
same,%Inh,[1]; 1 µM,0% and 8%
same,%Inh,[2]; 1 µM,15% and 0%
same,%Inh,[3]; 1 µM,44% and 0%
same,%Inh,[4],0%
same,%Inh,JNK1; 1 µM,97% and 96.3%
same,%Inh,JNK2,100%
same,%Inh,JNK3,99.8%
CC(C)(CN)c1nc(-c2ccc(Cl)c(O)c2)c(-c2ccncc2)[nH]1.O=C(O)C(F)(F)F [SB-477794],%Inh,HPK1,46%
same,%Inh,HUNK; 1 µM,0% and 16%
same,%Inh,ICK; 1 µM,23% and 0%
same,%Inh,IGF1R; 1 µM,0% and 9%
same,%Inh,IKK-alpha; 1 µM,64% and 34%
same,%Inh,IKK-beta; 1 µM,33% and 0%
same,%Inh,IKK-epsilon; 1 µM,10% and 6%
same,%Inh,INSRR,0%
same,%Inh,INSR; 1 µM,23% and 0%
same,%Inh,IRAK1; 1 µM,62% and 44%
same,%Inh,IRAK3,0%
same,%Inh,IRAK4; 1 µM,43% and 0%
same,%Inh,ITK; 1 µM,9% and 0%
same,%Inh,[1]; 1 µM,28% and 15%
same,%Inh,[2]; 1 µM,0% and 2%
same,%Inh,[3]; 1 µM,18% and 8%
same,%Inh,[4]; 1 µM,0% and 28%
same,%Inh,JNK1; 1 µM,41% and 32%
same,%Inh,JNK2; 1 µM,85% and 80%
same,%Inh,JNK3; 1 µM,93.6% and 92.8%
O=c1cc(N2CCOCC2)nc2n(Cc3cccc(F)c3)ccn12 [GSK2297430],%Inh,HPK1,34%
same,%Inh,HUNK,4%
same,%Inh,ICK,0%
same,%Inh,IGF1R,9%
same,%Inh,IKK-alpha,3%
same,%Inh,IKK-beta,5%
same,%Inh,IKK-epsilon,0%
same,%Inh,INSRR,0%
same,%Inh,INSR,0%
same,%Inh,IRAK1,0%
same,%Inh,IRAK3,0%
same,%Inh,IRAK4,1%
same,%Inh,ITK,0%
same,%Inh,[1],8%
same,%Inh,[2],0%
same,%Inh,[3],2%
same,%Inh,[4],0%
same,%Inh,JNK1,21%
same,%Inh,JNK2,13%
same,%Inh,JNK3,0%
O=c1cc(N2CCOCC2)nc2n(Cc3cccc4ccccc34)ccn12 [GSK2333389],%Inh,HPK1,5%
same,%Inh,HUNK,0%
same,%Inh,ICK,0%
same,%Inh,IGF1R,4%
same,%Inh,IKK-alpha,29%
same,%Inh,IKK-beta,17%
same,%Inh,IKK-epsilon,0%
same,%Inh,INSRR,0%
same,%Inh,INSR,0%
same,%Inh,IRAK1,13%
same,%Inh,IRAK3,0%
same,%Inh,IRAK4,20%
same,%Inh,ITK,21%
same,%Inh,[1],7%
same,%Inh,[2],0%
same,%Inh,[3],17%
same,%Inh,[4],0%
same,%Inh,JNK1,21%
same,%Inh,JNK2,0%
same,%Inh,JNK3,0%
Cl.Oc1cccc(Nc2ccnc3cc(-c4ccncc4)ccc23)c1 [GW494601],%Inh,HPK1,37%
same,%Inh,HUNK,11%
same,%Inh,ICK,0%
same,%Inh,IGF1R,13%
same,%Inh,IKK-alpha,23%
same,%Inh,IKK-beta,0%
same,%Inh,IKK-epsilon,20%
same,%Inh,INSRR,0%
same,%Inh,INSR,0%
same,%Inh,IRAK1,22%
same,%Inh,IRAK3,57%
same,%Inh,IRAK4,1%
same,%Inh,ITK,0%
same,%Inh,[1],65%
same,%Inh,[2],0%
same,%Inh,[3],50%
same,%Inh,[4],18%
same,%Inh,JNK1,14%
same,%Inh,JNK2,37%
same,%Inh,JNK3,21%
